SMILES strings stand for the structures. About 83,000 compounds went through this panel and 20% of them were active in at least one assay; those are over-represented in the sample as a whole.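 Compound tested at a single concentration for 48 hours in 96-well plates; a percent growth value below 10 was scored as active.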 A number with no mark means an inactive call. Activity calls are given as the source filed them.

The subject of the first assay is OVCAR-5 ovarian. Briefly: NCI-60 one-dose screen, 48 h (100 = growth as untreated, 0 = no growth, -100 = all killed). Particulars: 10 µM unless noted.
On to `COc1ccccc1-n1c(SCc2cc(OC)c(OC)c(OC)c2)nc2ccc(Cl)cc2c1=O`, for which the growth is 53.3%.

As for `C[C@@H](Oc1cc(-c2cnn(C3CC4(CCCNC4)C3)c2)cnc1N)c1c(Cl)ccc(F)c1Cl` (some centres not stated), the growth was 34.3%.

As for `Cn1c2ccc(Cl)cc2c2nn(C(=O)c3ccccc3)c(=O)nc21`, the growth is 99.5%.

Turning to `CC(C)(C)[Si](C)(C)OC1[C@@H](COC(=O)NC(=O)CCl)O[C@@H](n2cnc3c(N)ncnc32)[C@H]1O[Si](C)(C)C(C)(C)C` (some centres not stated), the growth is 77.4%.

Turning to `CC1=CN2C(=NC3=C(CCCC/C3=C\c3ccccc3)C2c2ccccc2)S1` (configuration not stated), the growth was 106%.

Take `Nc1c(Br)cc(Br)cc1-c1n[nH]c(=O)[nH]c1=O`: the growth is 97.2%.

Turning to `c1ccc(-c2nc(N3CCOCC3)c3c4c(sc3n2)CCCCCC4)nc1`, the growth was 57.2%.

A further assay relates to OVCAR-4 ovarian. Described as above. Particulars: 10 µM unless noted.
On to `COc1ccccc1-n1c(SCc2cc(OC)c(OC)c(OC)c2)nc2ccc(Cl)cc2c1=O`, for which the growth is 63%.

`C[C@@H](Oc1cc(-c2cnn(C3CC4(CCCNC4)C3)c2)cnc1N)c1c(Cl)ccc(F)c1Cl` (some centres not stated): the growth is 37.2%.

As for `Cn1c2ccc(Cl)cc2c2nn(C(=O)c3ccccc3)c(=O)nc21`, the growth was 114%.

Turning to `CC(C)(C)[Si](C)(C)OC1[C@@H](COC(=O)NC(=O)CCl)O[C@@H](n2cnc3c(N)ncnc32)[C@H]1O[Si](C)(C)C(C)(C)C` (some centres not stated), the growth was 36.9%.

`CC1=CN2C(=NC3=C(CCCC/C3=C\c3ccccc3)C2c2ccccc2)S1` (configuration not stated): the growth was 95.8%.

In the case of `Nc1c(Br)cc(Br)cc1-c1n[nH]c(=O)[nH]c1=O`, the growth is 98.5%.

As for `c1ccc(-c2nc(N3CCOCC3)c3c4c(sc3n2)CCCCCC4)nc1`, the growth was 42.2%.

The next assay deals with SK-OV-3 ovarian. The assay is described as above. The following applies: 10 µM.
As for `COc1ccccc1-n1c(SCc2cc(OC)c(OC)c(OC)c2)nc2ccc(Cl)cc2c1=O`, the growth is 59.5%.

For `C[C@@H](Oc1cc(-c2cnn(C3CC4(CCCNC4)C3)c2)cnc1N)c1c(Cl)ccc(F)c1Cl` (some centres not stated), the growth is 78%.

On to `Cn1c2ccc(Cl)cc2c2nn(C(=O)c3ccccc3)c(=O)nc21`, for which the growth was 114%.

Take `CC(C)(C)[Si](C)(C)OC1[C@@H](COC(=O)NC(=O)CCl)O[C@@H](n2cnc3c(N)ncnc32)[C@H]1O[Si](C)(C)C(C)(C)C` (some centres not stated): the growth was 87.8%.

Take `CC1=CN2C(=NC3=C(CCCC/C3=C\c3ccccc3)C2c2ccccc2)S1` (configuration not stated): the growth was 88.5%.

As to `Nc1c(Br)cc(Br)cc1-c1n[nH]c(=O)[nH]c1=O`, the growth is 93.4%.

For the compound `c1ccc(-c2nc(N3CCOCC3)c3c4c(sc3n2)CCCCCC4)nc1`, the growth is 65.7%.

For the next assay, the system named is IGROV1 ovarian. The description is as above. Particulars: 10 µM unless noted.
In the case of `COc1ccccc1-n1c(SCc2cc(OC)c(OC)c(OC)c2)nc2ccc(Cl)cc2c1=O`, the growth is 47.7%.

As to `C[C@@H](Oc1cc(-c2cnn(C3CC4(CCCNC4)C3)c2)cnc1N)c1c(Cl)ccc(F)c1Cl` (some centres not stated), the growth was 48.9%.

As to `Cn1c2ccc(Cl)cc2c2nn(C(=O)c3ccccc3)c(=O)nc21`, the growth was 110%.

As for `CC(C)(C)[Si](C)(C)OC1[C@@H](COC(=O)NC(=O)CCl)O[C@@H](n2cnc3c(N)ncnc32)[C@H]1O[Si](C)(C)C(C)(C)C` (some centres not stated), the growth was -68.3% (active).

On to `CC1=CN2C(=NC3=C(CCCC/C3=C\c3ccccc3)C2c2ccccc2)S1` (configuration not stated), for which the growth is 97.9%.

For the compound `Nc1c(Br)cc(Br)cc1-c1n[nH]c(=O)[nH]c1=O`, the growth was 105%.

Consider `c1ccc(-c2nc(N3CCOCC3)c3c4c(sc3n2)CCCCCC4)nc1`, for which the growth was 42.1%.

The next assay concerns OVCAR-3 ovarian. Described as above. The following applies: 10 µM unless noted.
For the compound `COc1ccccc1-n1c(SCc2cc(OC)c(OC)c(OC)c2)nc2ccc(Cl)cc2c1=O`, the growth was 0.54% (active).

For `C[C@@H](Oc1cc(-c2cnn(C3CC4(CCCNC4)C3)c2)cnc1N)c1c(Cl)ccc(F)c1Cl` (some centres not stated), the growth is 52%.

In the case of `Cn1c2ccc(Cl)cc2c2nn(C(=O)c3ccccc3)c(=O)nc21`, the growth was 111%.

Regarding `CC(C)(C)[Si](C)(C)OC1[C@@H](COC(=O)NC(=O)CCl)O[C@@H](n2cnc3c(N)ncnc32)[C@H]1O[Si](C)(C)C(C)(C)C` (some centres not stated), the growth was 0.626% (active).

For `CC1=CN2C(=NC3=C(CCCC/C3=C\c3ccccc3)C2c2ccccc2)S1` (configuration not stated), the growth was 110%.

With `Nc1c(Br)cc(Br)cc1-c1n[nH]c(=O)[nH]c1=O`, the growth was 113%.

On to `c1ccc(-c2nc(N3CCOCC3)c3c4c(sc3n2)CCCCCC4)nc1`, for which the growth is 68.2%.

The subject of another assay is HS 578T breast. The assay is described as above. Particulars: 10 µM unless noted.
On to `COc1ccccc1-n1c(SCc2cc(OC)c(OC)c(OC)c2)nc2ccc(Cl)cc2c1=O`, for which the growth is 39.6%.

Regarding `C[C@@H](Oc1cc(-c2cnn(C3CC4(CCCNC4)C3)c2)cnc1N)c1c(Cl)ccc(F)c1Cl` (some centres not stated), the growth was 30.5%.

As to `Cn1c2ccc(Cl)cc2c2nn(C(=O)c3ccccc3)c(=O)nc21`, the growth was 104%.

Take `CC(C)(C)[Si](C)(C)OC1[C@@H](COC(=O)NC(=O)CCl)O[C@@H](n2cnc3c(N)ncnc32)[C@H]1O[Si](C)(C)C(C)(C)C` (some centres not stated): the growth was 74.5%.

As to `CC1=CN2C(=NC3=C(CCCC/C3=C\c3ccccc3)C2c2ccccc2)S1` (configuration not stated), the growth is 92.8%.

Regarding `Nc1c(Br)cc(Br)cc1-c1n[nH]c(=O)[nH]c1=O`, the growth was 78.3%.

On to `c1ccc(-c2nc(N3CCOCC3)c3c4c(sc3n2)CCCCCC4)nc1`, for which the growth is 53.4%.

The record behind these values is PubChem BioAssay (NCI).
